Source: ChEMBL document CHEMBL3433997, “St. Jude Leishmania screening dataset” (2016)

What was measured:
Type in all cases: functional
[1] = target: Solute carrier family 2, facilitated glucose transporter member 1 (Homo sapiens) (UniProt P11166); assay: ST_JUDE_LEISH: Cytotoxicity at 2uM final concentration against transgenic Leishmania Mexicana promastigotes LmGLUT1 that are glucose transport deficient and complemented with the human glucose transporter GLUT1. Activity is measured by DNA content using SYBR green in vitro
Chain of Solute carrier family 2, facilitated glucose transporter member 1 (Homo sapiens) (P11166 whole entry): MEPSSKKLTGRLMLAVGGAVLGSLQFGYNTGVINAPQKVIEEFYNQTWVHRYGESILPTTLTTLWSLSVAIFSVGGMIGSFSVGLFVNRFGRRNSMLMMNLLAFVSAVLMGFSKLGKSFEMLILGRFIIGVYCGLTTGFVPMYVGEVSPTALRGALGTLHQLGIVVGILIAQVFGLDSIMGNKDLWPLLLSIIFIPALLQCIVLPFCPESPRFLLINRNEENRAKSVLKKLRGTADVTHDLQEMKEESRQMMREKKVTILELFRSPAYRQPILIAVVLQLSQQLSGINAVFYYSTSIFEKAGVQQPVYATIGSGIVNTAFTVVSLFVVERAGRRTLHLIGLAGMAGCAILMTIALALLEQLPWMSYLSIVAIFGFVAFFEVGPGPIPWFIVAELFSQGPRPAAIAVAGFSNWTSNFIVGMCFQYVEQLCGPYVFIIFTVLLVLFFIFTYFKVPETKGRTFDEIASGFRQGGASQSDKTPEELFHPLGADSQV

[2] = target: Hexose transporter 1 (Plasmodium falciparum) (UniProt O97467); assay: ST_JUDE_LEISH: Cytotoxicity at 2uM final concentration against transgenic Leishmania Mexicana promastigotes LmPfHT that are glucose transport deficient and complemented with the Plasmodium falciparum hexose transporter. Activity is measured by DNA content using SYBR green in vitro
[3] = target: Glucose transporter (Leishmania mexicana) (UniProt O61059); assay: ST_JUDE_LEISH: Cytotoxicity at 2uM final concentration against transgenic Leishmania Mexicana promastigotes LmGT2 that are glucose transport deficient and complemented with the L. Mexicana glucose transporter 2. Activity is measured by DNA content using SYBR green in vitro

Compound | inhibition [1] [%] | inhibition [2] [%] | inhibition [3] [%]
COc1cc(N(Cc2ccc(F)cc2)C(=O)c2ccc(-c3ccccc3)cc2)ccc1OCCN1CCCC1 | 9.7 | 5.41 | 7.12
COc1ccc(S(=O)(=O)N(CC(=O)NN=C(C)c2cccs2)c2cc(C)cc(C)c2)cc1OC | 0.78 | 2.03 | -1.17
O=C(Nc1cccc(-c2ccc(-c3nc4cc(C(F)(F)F)ccc4[nH]3)cc2)c1)c1cccnc1 | 3.27 | 1.71 | -0.02
O=C(NC1CCCCN(Cc2ccccc2O)C1)c1ccc(Cl)c(Cl)c1 (configuration not stated) | 7.63 | 5.13 | 3.76
Cc1cccc(CN2CCCN(Cc3ccc(C(=O)Nc4ccc(C)c(F)c4)cc3)CC2)c1 | 1.23 | 4.06 | 2.11
CCC(O)c1ccc(Br)cc1NC(=O)c1cccc(Cl)c1 (configuration not stated) | -1.21 | 1.01 | -0.55
CC(C)(C)NS(=O)(=O)c1cc(C(=O)N2CCC(CCN3CCC(C(=O)c4ccc(F)cc4)CC3)(c3cccc(F)c3)CC2)c(Cl)cc1F | 7.28 | 9.1 | 5.52
Cc1ccc(C(=O)Cn2nc(-c3ccc(C)c(S(=O)(=O)N4CCCCC4)c3)ccc2=O)cc1 | 8.67 | 12.3 | 6.75
C=CCc1ccc(C[C@H](NC(=O)OC(C)(C)C)C(=O)OC)cc1 | 22.2 | 40.4 | 34.5
Nc1ncc(-c2cccc(F)c2)cc1-c1nc2cc(F)ccc2[nH]1 | 4.17 | 11.1 | 6.56
Cc1ccc(C)c2sc(N3CCN(C(=O)c4ccc([N+](=O)[O-])o4)CC3)nc12 | 28.7 | 38.4 | 7.78
COc1ccc(NC(=O)[C@H](Cc2ccccc2)Nc2cc(C)nc(NCCc3cccs3)n2)cc1 | 2.27 | 2.32 | -0.24
O=C(Nc1ccc(Cn2ncc(N3CCCNCC3)c(Cl)c2=O)cc1)Nc1cc(C(F)(F)F)cc(C(F)(F)F)c1 | 2.99 | 1 | 1.99
COc1ccc(NC(=O)Nc2cccc(-c3ccc(-c4nc5cc(C(F)(F)F)ccc5[nH]4)cc3)c2)cc1 | 0.43 | -0.19 | -2.91
